High-throughput results: PubChem, The Scripps Research Institute Molecular Screening Center
Many of the other results were omitted from the sample, so hits are more common in it than they were.
GBA enhancer: increases beta-glucosidase activity in Gaucher fibroblasts; activation, % at 10 µM; L444P Gaucher fibroblasts, 4-MU-glucoside fluorescence, 3 days; AID 784; P04062; 30,000 tested, 0.44% active; in the data active = activation above about 65%
Target sequence (P04062 whole entry L483P): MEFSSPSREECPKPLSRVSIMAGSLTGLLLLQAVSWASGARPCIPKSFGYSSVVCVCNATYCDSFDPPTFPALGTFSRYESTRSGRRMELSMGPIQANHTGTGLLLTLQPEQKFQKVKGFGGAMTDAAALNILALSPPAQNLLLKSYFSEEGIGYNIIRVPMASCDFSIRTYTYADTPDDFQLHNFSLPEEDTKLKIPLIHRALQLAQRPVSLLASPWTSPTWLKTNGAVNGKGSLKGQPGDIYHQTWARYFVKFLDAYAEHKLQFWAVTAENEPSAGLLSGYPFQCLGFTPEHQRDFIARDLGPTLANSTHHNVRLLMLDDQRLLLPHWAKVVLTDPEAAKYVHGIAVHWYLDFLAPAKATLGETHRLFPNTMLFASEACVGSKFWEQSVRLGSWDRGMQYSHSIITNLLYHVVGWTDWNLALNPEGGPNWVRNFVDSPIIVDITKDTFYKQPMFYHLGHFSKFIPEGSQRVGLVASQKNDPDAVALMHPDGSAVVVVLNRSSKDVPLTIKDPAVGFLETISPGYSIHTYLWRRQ
A number is an active result; . = inactive.

SMILES | GBA enhancer
Fc1ccc(CSc2nncn2NCc2ccc3c(c2)OCO3)cc1 | .
Brc1ccc(C2=Nn3c(nnc3-c3cccnc3)SC2)s1 | 98
O=C(Nc1ccccc1)c1ccc(S(=O)(=O)N2CCCC2)cc1 | .
CCOC(=O)c1c(C)n(C)c2ccc(OCC(O)Cn3nc(C)c(Br)c3C)cc12 (configuration not stated) | .
Cn1c(SCC(=O)Nc2ccc(N3CCOCC3)c(Cl)c2)nnc1-c1ccccc1 | .
COCCCN1C(=O)C(=O)/C(=C(/O)c2ccc(C)cc2)C1c1ccccc1 (configuration not stated) | .
O=C(N1CCOCC1)C(F)(F)C(=O)N1CCOCC1 | .
Clc1ccc(C2=Nn3c(nnc3-c3cccnc3)SC2)s1 | .
COc1ccc(CCNC(=O)CSc2nnc(-c3ccc(F)cc3)o2)cc1OC | .
CCOC(=O)c1oc2ccc(Br)cc2c1CSc1nnc(C)s1 | .
Cc1ccc(-n2c(=O)c(C#N)cc3c(=O)n4ccccc4nc32)cc1 | 134
CC(=O)c1ccc2c(c1)Nc1ccccc1S2 | 71
COc1ccc(CNC(=O)CCCNS(=O)(=O)c2cccc3nonc23)cc1 | 183
CCCCNC(=O)C1CCCN1C(=O)Nc1cccc(OC)c1 (configuration not stated) | 73.4
Cc1ccc2c(c1)N(CC(=O)O)C(=O)CO2 | .
CCC(C)n1cnc2c(c1=O)c1nc3ccccc3nc1n2-c1ccc2c(c1)OCCO2 (configuration not stated) | .
O=S(=O)(NC1c2cccc3cccc(c23)C1N1CCN(CCO)CC1)c1ccccc1 (configuration not stated) | .
CCOc1ccc2nc(NC(=O)CN3CCC(n4nnc5cc(F)ccc54)CC3)sc2c1 | .
CCOc1cc2[nH]c(=O)n(CC3CCC(C(=O)NC4CCCCC4)CC3)c(=O)c2cc1OCC (configuration not stated) | .
O=C(CCCNS(=O)(=O)c1cccc2nsnc12)NCc1ccc(Cl)cc1 | .
O=C(c1cn(CC(=O)N2CCCC2)c2ccccc12)C1CCCCC1 | .
COC(=O)C1=C(C)NC(=O)NC1c1ccc(OCC(=O)N2CCCCC2)cc1 (configuration not stated) | .
CCOC(=O)c1c(C)n(C)c2ccc(OC(C)C(=O)OC)cc12 (configuration not stated) | 72.2
Cn1c(/C(C#N)=C(\O)c2ccc(S(=O)(=O)N3CCCCC3)cc2)nc2ccccc21 | 71
Cc1ccn2cc(C(=O)Nc3ccccc3N3CCOCC3)nc2c1 | 92
SMILES | GBA enhancer
CN(C)CCNC(=O)c1cc2cc(Br)ccc2oc1=O | .
Cc1cccc2cc(C#N)c(NCCNS(=O)(=O)c3ccc4c(c3)OCCO4)nc12 | .
Cc1nnc(SCCn2c(N3CC(C)CC(C)C3)nc3c2c(=O)[nH]c(=O)n3C)s1 (configuration not stated) | .
CCN(CC)C(=O)CSc1nnc(-c2ccco2)n1Cc1ccco1 | .
Cc1ccc(C(=O)CSc2nnc(-c3cccnc3)n2N)cc1 | .
COCCNC(=O)C(c1ccccc1)N(CCOC)C(=O)Cn1nnc2ccccc21 (configuration not stated) | .
CC(C)CC(OC(=O)c1ccco1)C(=O)NC1CCCCC1 (configuration not stated) | .
COc1cccc(NC(=O)CSc2nnc(-c3cc(-c4ccccn4)nc4ccccc34)o2)c1 | .
COCc1nnc(NC(=O)c2ccc(S(=O)(=O)N3CCCCCC3)cc2)o1 | .
Cc1nc2c(cnn2-c2ccc(Cl)cc2)c(=O)n1-c1ccc2c(c1)OCCO2 | .
CCOc1ccc(CCNC(=O)C2CCCN(S(=O)(=O)c3c(C)n[nH]c3C)C2)cc1OCC (configuration not stated) | .
CCOC(=O)CN1C(=O)CSc2ccccc21 | 73.1
CCOc1ccccc1C1C(C(=O)Nc2ccccc2OC)=C(C)Nc2nnnn21 (configuration not stated) | 152.5
O=C(NCCS(=O)CCNC(=O)C(F)(F)F)C(F)(F)F | .
Cc1ccc(-n2cc(C(C)(C)C)[nH]c2=S)cc1 | .
COCCN(C(=O)Cn1nnc2ccccc21)C(C(=O)NC1CCCC1)c1cc(OC)ccc1OC (configuration not stated) | .
O=C(Nc1cc(C(F)(F)F)ccc1N1CCOCC1)c1cncc(Br)c1 | .
COc1ccc(OC)c(C(=O)CSc2nnc(-c3cccnc3)n2C)c1 | .
CCOc1cc2[nH]c(=O)n(CCCCCC(=O)NCc3ccc4c(c3)OCO4)c(=O)c2cc1OCC | .
COc1ccc(S(=O)(=O)N(CC(=O)NCC2CCCO2)c2ccccc2)cc1OC (configuration not stated) | 75
CCN1CCCC1CNC(=O)C(NC(=O)C1CCC(C)CC1)C(C)C (configuration not stated) | .
CC1=C(C(N)=O)C(c2cccnc2)n2nc(-c3cccc(C)c3)nc2N1 (configuration not stated) | .
N#Cc1cc2c(=O)n3ccccc3nc2n(CCCn2ccnc2)c1=N | .
O=C(Nc1ccccc1N1CCOCC1)c1ccc2ccccc2n1 | .
CC(=O)c1cccc(NC(=O)C=C(C)C)c1 | .
CNC(=O)CN(c1cccc2ccccc12)S(C)(=O)=O | .
COc1ccc(S(=O)(=O)N(CC(=O)N2CCN(C)CC2)c2ccccc2)cc1OC | .
